D1 PAM = enhances dopamine response at the human D1 receptor. P21728. AID 504651. 360,000 tested, 0.036% active. HEK293 TREx D1 cells, calcium flux, dopamine EC20 potentiation. potentiation, % at 10 µM; in the data active = potentiation above about 30%; also: 0% is about no effect
D1 antag = antagonists of human D1 dopamine receptor | P21728 | 360,000 tested, 3.2% active | HEK293 TREx D1 cells, calcium flux, dopamine EC80; stronger effect = lower value | activity change, negative = inhibition, % at 10 µM; in the data active = activity change below about -30%; also: % is scaled to controls: 0 for no effect and ±100 for the full control effect
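Using tetracycline-induced force-coupled D1 Hek293 cells and a calcium dye, signals were followed for 180 s after compound, then for 180 s after EC80 dopamine, to detect inhibitors.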
D1 agonist = activates the human D1 dopamine receptor. P21728. AID 504660. HEK293 T-REx D1 cells, calcium flux, agonist mode. activation, % at 2 µM. 360,000 tested, 1% active; also: 0% is about no effect
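Inducible HEK293 T-REx D1 cells, force-coupled to calcium signalling, were plated at 4000 cells/well with tetracycline and held overnight at 30 C. After no-wash calcium dye loading, compound-evoked calcium rise over 180 s flagged agonists.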
TRHR agonist = agonists of human TRH receptor; P34981; AID 493084; activation, % at 2 µM; TRHR cells, calcium flux fluo-8, FDSS agonist mode; 360,000 tested, 0.18% active; also: 0% is about no effect
Target sequence (P34981 whole entry, looked up): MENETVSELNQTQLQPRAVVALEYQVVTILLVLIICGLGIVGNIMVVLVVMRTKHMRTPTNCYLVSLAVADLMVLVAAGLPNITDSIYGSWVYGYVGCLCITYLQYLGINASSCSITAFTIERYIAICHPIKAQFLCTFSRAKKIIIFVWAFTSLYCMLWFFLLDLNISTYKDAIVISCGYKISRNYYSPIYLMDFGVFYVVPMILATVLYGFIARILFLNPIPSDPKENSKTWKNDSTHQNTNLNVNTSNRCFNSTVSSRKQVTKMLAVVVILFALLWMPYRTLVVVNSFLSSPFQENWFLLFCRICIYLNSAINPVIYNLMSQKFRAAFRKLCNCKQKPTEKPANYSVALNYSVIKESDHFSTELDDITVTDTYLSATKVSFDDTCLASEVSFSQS
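Read-out: compound-evoked intracellular calcium rise in TRHR cells, fluo-8 dye, kinetic FDSS fluorescence at 1 s/cycle following a 10-cycle baseline. Cells cultured overnight before dye loading (30 min–1.5 h, RT).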
TRHR enhancer = allosterically enhances the human TRH receptor; P34981; TRHR cells, fluo-8 calcium fluorescence, EC20 TRH enhancement; enhancement, % at 2 µM; 360,000 tested, 0.66% active; AID 493056; in the data active = enhancement above about 30%; also: 0% is about no effect
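Enhancer read-out: after compound pinning and an initial kinetic agonist-mode read, an EC20 of TRH (10 nM final) was injected and fluo-8 calcium signal (Ex 480/Em 530) followed at 1 s/cycle for 100 cycles in TRHR-expressing cells.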
Numbers without * were called inactive; ! = repeats disagree. Hits are enriched below; roughly 4.6% of the tested compounds scored in any of these assays. Rule as the data show it, unless noted: active = activation above about 30%; inactive = the rest.

Screening COc1cc(OC)cc(C(=O)N2CCN(C(=O)c3ccc(-c4ccccc4)cc3)CC2)c1 returned D1 PAM 3, D1 antag -1, D1 agonist 0, TRHR agonist 0 and TRHR enhancer 36*.
CCOc1cc(C)c(S(=O)(=O)Nc2ccc3cn[nH]c3c2)cc1C was read as D1 PAM 3, D1 antag -13, D1 agonist 33*, TRHR agonist 0 and TRHR enhancer 2.
Cc1ccccc1OCC(=O)Nc1ccc(N2CCN(C)CC2)c(Cl)c1 was read as D1 antag -71*, D1 agonist 35*, TRHR agonist 2 and TRHR enhancer 3.
O=C1NC(=O)/C(=C\c2ccccc2Oc2ccc(F)c(F)c2)S1 was read as D1 PAM -2, D1 antag -34*, D1 agonist 8, TRHR agonist 0 and TRHR enhancer -2.
CCS(=O)(=O)N1CCC(C(=O)NCCCN2CCN(c3ccccc3F)CC2)CC1 was read as D1 PAM -13, D1 antag -75*, D1 agonist 0, TRHR agonist 0 and TRHR enhancer -2.
For CCc1sc(Nc2cccc(C)c2)nc1-c1cc2cccc(OC)c2oc1=O the results were D1 PAM -4, D1 antag -3, D1 agonist 5, TRHR agonist 0 and TRHR enhancer -9.
Cc1ccc2c(c1)C(=O)CC(O)(C(F)(F)F)O2 (stereo unspecified) was read as D1 PAM -5, D1 antag -6, D1 agonist 1, TRHR agonist 0 and TRHR enhancer -1.
Screening O=C(NCc1ccco1)/C(=C\c1ccccc1)NC(=O)c1ccccc1 returned D1 antag 5, D1 agonist 5, TRHR agonist 0 and TRHR enhancer 1.
`COc1cc(NS(=O)(=O)c2cc(Br)cc3c2N(C(C)=O)C(C)C3)cc(OC)c1` (stereo unspecified) gave D1 PAM 0, D1 antag 3, D1 agonist 0, TRHR agonist 0 and TRHR enhancer 12.
Screening CCOCCCNC(=O)Nc1cc(C(=O)NCc2ccc(C(C)C)cc2)ccc1N1CCCC1 returned D1 PAM 0, D1 antag 1, D1 agonist 5, TRHR agonist -1 and TRHR enhancer -3.
Cc1cnc(C(=O)OCC(=O)Nc2ccc(Oc3ccccc3)cc2)cn1 was read as D1 PAM 5, D1 antag -41*, D1 agonist 9, TRHR agonist 0 and TRHR enhancer 11.
Screening CCc1ccc2c(c1)C(c1ccc([N+](=O)[O-])cc1)=NNC(c1ccc(F)cc1)=N2 returned D1 PAM -6, D1 antag -40*, D1 agonist 1, TRHR agonist 0 and TRHR enhancer -2.
For COC(=O)c1ccc(NC(=O)c2cc(S(=O)(=O)N3CCOCC3)cn2C)cc1 the results were D1 PAM -3, D1 antag -17, D1 agonist 6, TRHR agonist 0 and TRHR enhancer -2.
COc1ccc(Cl)cc1NC(=S)N1CCCCCC1 was read as D1 PAM 0, D1 antag -2, D1 agonist 1, TRHR agonist 0 and TRHR enhancer 40*.
For CCOC(=O)c1c(C)[nH]c(CCC(=O)NCc2cc(Br)ccc2OC)c1C the results were D1 PAM -3, D1 antag -15, D1 agonist -1, TRHR agonist -1 and TRHR enhancer -10.
For CCOc1ccc(CCNC(=O)CCN2N=C(c3ccc(OC)cc3)CCC2=O)cc1OCC the results were D1 PAM -7, D1 antag -18, D1 agonist -1, TRHR agonist -1 and TRHR enhancer -3.
`O=C(NCCCN1CCCCCC1)c1ccc(CS(=O)(=O)Cc2ccccc2F)o1` gave D1 PAM 4, D1 antag 1, D1 agonist -1, TRHR agonist 0 and TRHR enhancer 1.
`C#CCOCCOCCOCCNc1nc(N2CCN(C(=O)Cn3cc(CCCCN)nn3)CC2)nc(N2CCN(C(=O)Cn3cc(CC(C)O)nn3)CC2)n1` (stereo unspecified) gave D1 PAM -10, D1 antag -32*, D1 agonist -2, TRHR agonist 0 and TRHR enhancer 7.
For COc1cc(NS(=O)(=O)c2ccc(-c3ccc(=O)[nH]n3)o2)cc(OC)c1OC the results were D1 PAM 0, D1 antag -14, D1 agonist 0, TRHR agonist 0 and TRHR enhancer 0.
COc1cccc(C)c1NC(=O)C(OC(=O)CNC(=O)c1ccccc1)c1ccccc1 (stereo unspecified) was read as D1 PAM -2, D1 antag 27, D1 agonist 2, TRHR agonist 0 and TRHR enhancer -5.
For Cc1ccc(-c2csc3nc[nH]c(=S)c23)cc1 the results were D1 PAM -1, D1 antag -8, D1 agonist 2, TRHR agonist -1 and TRHR enhancer 0.
COc1ccc(NC(=O)CC2Oc3ccccc3NC2=O)cc1 (stereo unspecified) was read as D1 PAM -16, D1 antag -40*, D1 agonist 1, TRHR agonist 0 and TRHR enhancer 2.
O=C(COc1ccc(C(=O)c2ccccc2)cc1)NC1CCCCCC1 was read as D1 PAM -1, D1 antag -19, D1 agonist 12, TRHR agonist 1 and TRHR enhancer 2.
Screening Cc1ccc(N2CCN(C(=O)c3cnn(-c4ccc(C)c(C)c4)c3C3CCNCC3)CC2)c(C)c1 returned D1 PAM -5, D1 antag 3, D1 agonist 82*, TRHR agonist -1 and TRHR enhancer 9.
`CSC1=NC(C(Cl)(Cl)Cl)N=C(c2ccc(C)cc2)N1` (stereo unspecified) gave D1 PAM -5, D1 antag -85*, D1 agonist 0, TRHR agonist 0 and TRHR enhancer 1.
Screening CCO[C@H]1OC(C(=O)O)=C[C@@H](c2ccc3c(c2)OCO3)[C@@H]1CCCO returned D1 PAM 63*, D1 antag -14, D1 agonist -3, TRHR agonist 0 and TRHR enhancer 2.
For Cc1ccc(S(=O)(=O)N2CCCN(C(C)c3nc4ccccc4c(=O)[nH]3)CC2)cc1 (stereo unspecified) the results were D1 PAM -5, D1 antag -38*, D1 agonist 2, TRHR agonist 0 and TRHR enhancer 5.
For COC(=O)Cc1csc(NC(=O)CSc2nnc3ccccn23)n1 the results were D1 PAM -6, D1 antag -9, D1 agonist 4, TRHR agonist 0 and TRHR enhancer -11.
Screening CCN(C(=O)CCc1ccccc1)C1CCCCC1 returned D1 PAM 0, D1 antag 4, D1 agonist 2, TRHR agonist 0 and TRHR enhancer 2.
COc1cc(-c2cc(-c3ccc(F)cc3)nc(N)c2C#N)ccc1O was read as D1 PAM -7, D1 antag -44*, D1 agonist 0, TRHR agonist 0 and TRHR enhancer 0.

Source: PubChem BioAssay (National Center for Advancing Translational Sciences (NCATS))
